Measurements reported in PubChem BioAssay (NCI).
The panel holds about 83,000 compounds, 20% with a hit somewhere; the sample as a whole holds those more often.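 Treatment: one concentration, 48 hours, 96-well format. Scoring: percent growth, with anything below 10 considered active.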 Values without a mark were called inactive. The source made the active and inactive calls.

Columns and labels:
Assay in all cases: NCI-60 one-dose screen, 48 h (100 = growth as untreated, 0 = no growth, -100 = all killed)
Details in all cases: 10 µM
HT29 colon = test system: HT29 colon
SNB-75 CNS = test system: SNB-75 CNS
SNB-19 CNS = test system: SNB-19 CNS
U251 CNS = test system: U251 CNS
PC-3 prostate = test system: PC-3 prostate
SK-MEL-5 melanoma = test system: SK-MEL-5 melanoma
UACC-62 melanoma = test system: UACC-62 melanoma
LOX IMVI melanoma = test system: LOX IMVI melanoma
SK-MEL-28 melanoma = test system: SK-MEL-28 melanoma
SK-MEL-2 melanoma = test system: SK-MEL-2 melanoma

SMILES	growth (HT29 colon)	growth (SNB-75 CNS)	growth (SNB-19 CNS)	growth (U251 CNS)	growth (PC-3 prostate)	growth (SK-MEL-5 melanoma)	growth (UACC-62 melanoma)	growth (LOX IMVI melanoma)	growth (SK-MEL-28 melanoma)	growth (SK-MEL-2 melanoma) [%]
COc1ccc([N+](=O)[O-])c(C(=O)O)c1	102%	100%	103%	101%	99.8%	98.5%	106%	98.5%	106%	–
Cc1ccc(S(=O)(=O)OCCN(CCOS(=O)(=O)c2ccc(C)cc2)c2c[nH]c(=O)[nH]c2=O)cc1	99.7%	92.2%	100%	95%	94.6%	101%	100%	104%	102%	–
COc1ccc(-c2nn(-c3cccc(NC(=O)c4cccc(C(F)(F)F)c4)c3)cc2-c2ccncc2)cc1Cl	8.18% (active)	6.59% (active)	79.6%	-3.25% (active)	14%	23.7%	38.2%	28.6%	40.6%	–
COc1cc2nc(Nc3cccc(NC(C)=O)c3)nc(N)c2cc1OC	111%	85%	103%	94.7%	60%	95.5%	91.7%	86.7%	90.3%	–
O=S(=O)(Nc1ccccn1)c1ccc(N=Nc2ccc(O)c3ncccc23)cc1	79.5%	-6.04% (active)	12%	0.16% (active)	-5.46% (active)	-4.96% (active)	-4.64% (active)	13.7%	33.9%	–
Nc1c(C(=O)Nc2ccccc2Cl)sc2nc3c(cc12)C(=O)CCC3	40.2%	52.4%	51.1%	73.3%	37.1%	32.5%	47.1%	55%	57.7%	–
O=C1CC[C@@H]2CCCC[C@@H]2C1	107%	95.2%	102%	108%	85.3%	110%	94.6%	101%	112%	–
O=C(CC(NC(=O)OCc1ccccc1)C(=O)OCc1ccccc1)OCc1ccccc1 (stereo not drawn)	98.6%	113%	109%	90.4%	93.8%	94.1%	97.2%	101%	108%	–
COc1ccc(S(=O)(=O)NCCCNc2nccc(-c3c(-c4ccc(F)cc4)nc4sccn34)n2)cc1	11%	49.3%	99.1%	50%	52.9%	49.5%	48.5%	40.1%	73.5%	–
COc1ccc(-c2nn(-c3cccc(NC(=O)Nc4ccccc4)c3)cc2-c2ccncc2)cc1Cl	-69.6% (active)	27.5%	83.5%	-35.8% (active)	8.81% (active)	42.1%	46.4%	29%	11.3%	–
CSc1nc(=O)n(Cc2ccc(F)cc2)c(=O)n1Cc1ccc(C)cc1	101%	74.9%	100%	94.7%	88.5%	107%	93.5%	90.9%	108%	–
O=S(=O)(NCCCNc1nccc(-c2c(-c3ccc(F)cc3)nc3sccn23)n1)c1ccc(F)cc1	3.28% (active)	40.7%	93.2%	35.9%	32.3%	31.6%	18.5%	28.3%	67.3%	–
O=C1/C(=C/c2ccc([N+](=O)[O-])s2)Oc2ccccc21	-15% (active)	-7.58% (active)	-0.508% (active)	-76.5% (active)	-23.2% (active)	-64.8% (active)	-80.4% (active)	-70.4% (active)	-35.9% (active)	–
CCOC(=O)C1CCc2c(ccc3ccccc23)N1CCC#N (stereo not drawn)	100%	74.2%	99%	89.7%	84.9%	89.2%	91%	85.7%	91.2%	–
FC(F)(F)c1ccc(-c2cnc(Cl)nc2N2CCC3(CC2)OCCO3)cc1	96.9%	93.8%	102%	85.3%	87.2%	93.8%	96.8%	90.4%	102%	–
COc1ccc2c(c1)N(CCO)C1=C(C(=O)OC1)C2c1cc(OC)c(OC)c(OC)c1 (stereo not drawn)	-4.82% (active)	38.3%	19.1%	9.9% (active)	21.9%	-24.7% (active)	8.69% (active)	25.1%	65.6%	–
COc1ccc2c(c1)C(=O)c1c-2c(OCCN(C)C)nc2cc(OC)c(OC)cc12	30.1%	51.7%	57.1%	50.5%	69.2%	89.7%	83.1%	-36.6% (active)	112%	–
COc1cc2cc3c(nc2cc1OC)CCN3Cc1ccc(NC(=O)c2ccc(Cl)c(C(F)(F)F)c2)cc1	105%	61.7%	86.6%	84.6%	69.6%	85%	79.9%	89.9%	97.9%	–
O=C(Nc1cccc(-n2cc(-c3ccncc3)c(-c3ccc(O)c(Cl)c3)n2)c1)c1ccc(Cl)c(Cl)c1	69.8%	38.5%	72.8%	11%	37.9%	48.1%	51.1%	53%	47.6%	–
O=S(=O)(NCCCNc1nccc(-c2c(-c3ccc(F)cc3)nc3sccn23)n1)c1ccc2ccccc2c1	-7.72% (active)	50.1%	82.4%	27.4%	35.5%	43.4%	45%	37.3%	72.6%	–
COc1cc(C2CC(c3ccc(Nc4ccnc5cc(Cl)ccc45)cc3)=NN2c2ccc(Cl)cc2)cc(OC)c1OC (stereo not drawn)	32.6%	57.2%	67.9%	51.9%	36.4%	46.8%	22.2%	56.3%	67.4%	55.2
FC(F)(F)c1ccc(-c2cnc(-n3cc(COCCN4CCCCC4)nn3)nc2NC2CCCCCC2)cc1	-73.1% (active)	11.5%	84.2%	-74.5% (active)	7.37% (active)	-91% (active)	-79.2% (active)	-55.8% (active)	-90.5% (active)	–
CCCCCCCCCCCCCCCC(=O)OC1[C@@H](OC(=O)CCCCCCCCCCCCCCC)[C@@H](C(=O)N[C@@H](CCCCN)C(=O)OC)O[C@H]1n1cnc2c(=O)[nH]c(NC(=O)C(C)C)nc21 (stereo partly drawn)	98.2%	94.1%	93.5%	90.2%	103%	101%	111%	93.5%	113%	–
O=C(Nc1ccncc1)C(=O)c1cn(S(=O)(=O)c2ccc(F)cc2)c2ccccc12	1.81% (active)	45%	67.2%	19.4%	27.4%	17.7%	36.1%	38.3%	56.1%	11.2
Cc1ccc(C)c(C(O)(c2cc(C)ccc2C)C2(O)CCCCC2)c1	90%	95.9%	98.8%	90.1%	86.8%	99.4%	89.7%	86.6%	105%	–
CC1=C(N2CCOCC2)C(N2CCOCC2)=C(C)C(=O)C1=O	111%	97.4%	103%	101%	104%	99.2%	109%	101%	106%	–
O=C(N/N=C/c1cc2ccccc2c2ccccc12)c1cc(O)c(O)c(O)c1	94.8%	56.4%	50.6%	20.3%	52.3%	52.9%	41.5%	47.2%	55.6%	–
O=C1NC(=O)c2ncccc21	108%	98%	107%	106%	107%	95.1%	112%	101%	110%	–
CCc1ccc2c(c1)N(CCO)C1=C(C(=O)OC1)C2c1cc(OC)c(OC)c(OC)c1 (stereo not drawn)	-24.2% (active)	49.3%	21.7%	10.9%	26.9%	-14.5% (active)	16.2%	25%	64.5%	–
